The text below walks through data of PubChem BioAssay AID1845 (The Scripps Research Institute Molecular Screening Center, 2009).

The structures appear in SMILES notation. In all, about 290,000 compounds went through this assay and about 490 (0.17%) were called active. The full list was thinned out, with actives kept by preference. A number with no mark means an inactive call. No stated cut-off is given here; in the data, active means inhibition above about 37%; inactive means the rest.

This assay can be described thus: DNA intercalator displacement agents – biochemical, FID fluorescence, artefact control for HCV NS3 helicase inhibitor project, primary screen (AID 1845).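 Further: 0% = vehicle and 100% = reference compound; higher means more ethidium bromide displaced from hairpin DNA.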 Conditions: DNA fluorescent intercalator displacement, at 7.9 µM, stronger effect = higher value.
As to `O=C(Cc1ccc(Cl)cc1)NCCN1CCN(C(=O)Cc2ccc(Cl)cc2)CC1`, the inhibition is -26%.
On to `CCOC(=O)C1(Cc2ccc(Cl)cc2)CCN(C(C)CCn2cccn2)CC1` (stereo not given), for which the inhibition was 37.1% (active).
`O=C(C1CC(=O)N(C2CCCC2)C1)N1CCC2(CC1)OCCO2` (stereo not given): the inhibition was -1.99%.
Turning to `Cn1c(C(=O)N2CCC(C(=O)N3CCC4(CC3)OCCO4)CC2)cc2sccc21`, the inhibition was -30.4%.
Turning to `CCOC(=O)C1(CCc2ccccc2)CCN(Cc2ccco2)CC1`, the inhibition is 5.09%.
For `COc1cccc(-c2nc3ccc(N4CCN(C)CC4)cc3[nH]2)c1`, the inhibition was 40.7% (active).
The value for `Cc1nc2ccc(N3CCN(C)CC3)cc2nc1C` was 7.94%.
Regarding `CN1CCN(c2cc(N3CCNCC3)ccc2[N+](=O)[O-])CC1`, the inhibition was 14.7%.
Turning to `c1ccc(C2NCc3ccccc3-n3cccc32)cc1` (stereo not given), the inhibition was 9.21%.
For `Cn1c(O)c(C(=Nc2ccc(F)cc2)c2ccccc2)c(=O)n(C)c1=O`, the inhibition was 1.2%.

A word on the inhibition: it is the relative decrease from the control value, in per cent.
